# Test results from the supplement of paper PMC11732987, “Enantioselective OTUD7B fragment discovery through chemoproteomics screening and high-throughput optimisation” (Communications Chemistry, 2025).
# A number with no mark means an inactive call.
# How the values were obtained:
# Experiment in all cases: log2 ratio of Biotin-Ahx-Ub-VS probe labelling (fragment/DMSO); higher = less target engagement (more negative = stronger competition), active = hit call of the paper (q ≤ 0.05, log2 ratio ≤ -1)
# Conditions in all cases: compound concentration: 200 uM; treatment time: 3 h
# [1] = biological target: T1, ALG13 (UniProt Q9NP73)
# T1 sequence (whole entry): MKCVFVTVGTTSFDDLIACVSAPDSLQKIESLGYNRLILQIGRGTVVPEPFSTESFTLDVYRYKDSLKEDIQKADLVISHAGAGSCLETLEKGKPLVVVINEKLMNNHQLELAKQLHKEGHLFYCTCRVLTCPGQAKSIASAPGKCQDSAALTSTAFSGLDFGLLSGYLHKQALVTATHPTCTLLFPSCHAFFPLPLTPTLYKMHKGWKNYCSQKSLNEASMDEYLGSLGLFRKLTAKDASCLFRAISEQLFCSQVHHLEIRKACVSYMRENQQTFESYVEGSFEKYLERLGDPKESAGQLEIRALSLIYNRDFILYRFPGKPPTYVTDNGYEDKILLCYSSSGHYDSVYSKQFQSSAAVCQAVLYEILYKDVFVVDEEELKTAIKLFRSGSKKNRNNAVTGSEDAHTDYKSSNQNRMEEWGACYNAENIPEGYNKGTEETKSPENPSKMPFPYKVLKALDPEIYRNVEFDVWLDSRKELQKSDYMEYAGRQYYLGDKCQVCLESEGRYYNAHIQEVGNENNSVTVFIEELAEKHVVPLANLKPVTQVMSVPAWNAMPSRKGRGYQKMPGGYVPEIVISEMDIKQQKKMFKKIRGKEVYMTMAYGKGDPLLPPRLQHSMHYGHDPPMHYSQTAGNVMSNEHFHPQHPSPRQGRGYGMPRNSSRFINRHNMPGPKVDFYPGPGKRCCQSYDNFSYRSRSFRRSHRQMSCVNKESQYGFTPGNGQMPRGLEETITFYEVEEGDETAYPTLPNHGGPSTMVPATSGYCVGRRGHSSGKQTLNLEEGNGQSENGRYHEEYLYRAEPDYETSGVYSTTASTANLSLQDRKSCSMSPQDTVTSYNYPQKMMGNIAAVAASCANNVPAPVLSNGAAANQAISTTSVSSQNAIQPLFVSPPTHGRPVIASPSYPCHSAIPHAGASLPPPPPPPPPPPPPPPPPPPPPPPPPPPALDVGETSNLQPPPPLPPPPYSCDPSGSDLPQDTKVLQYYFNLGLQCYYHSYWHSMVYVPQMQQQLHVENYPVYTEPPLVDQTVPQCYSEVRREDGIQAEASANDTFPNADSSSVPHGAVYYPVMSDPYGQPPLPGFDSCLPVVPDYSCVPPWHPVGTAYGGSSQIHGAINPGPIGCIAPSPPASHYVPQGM
# In short: (§1)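 Fragment (200 µM) or vehicle was incubated for 3 h with triplicate HEK293T lysate samples of 495 µg, which were then treated with Biotin-Ahx-Ub-VS at 0.5 µM final for 1 h. Labelled DUBs were enriched on NeutrAvidin, digested with LysC and trypsin, and analysed by diaPASEF LC-MS/MS. Values are average log2 fragment/vehicle ratios from an unpaired t-test on global-median-normalised Spectronaut label-free quantities, using proteins with ≥2 unique peptides.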
# [2] = biological target: ATXN3 (UniProt P54252)
# In short: as §1
# [3] = biological target: T2, BAP1 (UniProt Q92560)
# T2 sequence (whole entry): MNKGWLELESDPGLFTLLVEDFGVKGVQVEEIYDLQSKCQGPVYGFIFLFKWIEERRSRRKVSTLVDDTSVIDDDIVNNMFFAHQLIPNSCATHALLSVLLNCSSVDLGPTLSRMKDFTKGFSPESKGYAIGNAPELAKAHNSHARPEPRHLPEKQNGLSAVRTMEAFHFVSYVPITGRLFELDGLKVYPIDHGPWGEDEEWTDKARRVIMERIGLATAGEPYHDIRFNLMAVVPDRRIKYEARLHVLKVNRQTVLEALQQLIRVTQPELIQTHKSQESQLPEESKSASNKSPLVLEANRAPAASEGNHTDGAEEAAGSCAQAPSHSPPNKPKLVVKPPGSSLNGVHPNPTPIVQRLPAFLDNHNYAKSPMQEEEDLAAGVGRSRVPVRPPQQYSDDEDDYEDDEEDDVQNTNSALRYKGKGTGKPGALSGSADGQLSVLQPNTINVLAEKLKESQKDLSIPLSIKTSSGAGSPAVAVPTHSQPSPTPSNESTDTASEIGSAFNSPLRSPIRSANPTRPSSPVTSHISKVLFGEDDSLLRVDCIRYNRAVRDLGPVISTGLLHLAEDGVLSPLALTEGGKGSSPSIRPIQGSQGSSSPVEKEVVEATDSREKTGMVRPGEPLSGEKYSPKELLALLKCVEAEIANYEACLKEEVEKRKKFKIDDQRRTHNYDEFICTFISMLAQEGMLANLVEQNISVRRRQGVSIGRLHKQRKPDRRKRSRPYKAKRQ
# In short: as §1
# [4] = biological target: EIF3F (UniProt O00303)
# In short: as §1
# [5] = biological target: EIF3H (UniProt O15372)
# In short: as §1
# [6] = biological target: T3, FAM105A (UniProt Q9NUU6)
# T3 sequence (whole entry): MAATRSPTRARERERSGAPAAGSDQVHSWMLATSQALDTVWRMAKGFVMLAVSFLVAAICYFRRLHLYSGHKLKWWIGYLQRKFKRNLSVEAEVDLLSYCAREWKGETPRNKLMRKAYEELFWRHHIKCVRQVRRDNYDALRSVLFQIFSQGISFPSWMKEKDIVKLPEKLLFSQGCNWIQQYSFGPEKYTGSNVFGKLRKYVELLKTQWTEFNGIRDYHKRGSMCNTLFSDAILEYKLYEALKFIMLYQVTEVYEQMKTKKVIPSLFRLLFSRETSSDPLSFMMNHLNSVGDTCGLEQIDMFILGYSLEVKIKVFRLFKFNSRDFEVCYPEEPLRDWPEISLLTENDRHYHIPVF
# In short: as §1
# [7] = biological target: OTUB1 (UniProt Q96FW1)
# In short: as §1
# [8] = biological target: T4, OTUD4 (UniProt Q01804)
# T4 sequence (whole entry): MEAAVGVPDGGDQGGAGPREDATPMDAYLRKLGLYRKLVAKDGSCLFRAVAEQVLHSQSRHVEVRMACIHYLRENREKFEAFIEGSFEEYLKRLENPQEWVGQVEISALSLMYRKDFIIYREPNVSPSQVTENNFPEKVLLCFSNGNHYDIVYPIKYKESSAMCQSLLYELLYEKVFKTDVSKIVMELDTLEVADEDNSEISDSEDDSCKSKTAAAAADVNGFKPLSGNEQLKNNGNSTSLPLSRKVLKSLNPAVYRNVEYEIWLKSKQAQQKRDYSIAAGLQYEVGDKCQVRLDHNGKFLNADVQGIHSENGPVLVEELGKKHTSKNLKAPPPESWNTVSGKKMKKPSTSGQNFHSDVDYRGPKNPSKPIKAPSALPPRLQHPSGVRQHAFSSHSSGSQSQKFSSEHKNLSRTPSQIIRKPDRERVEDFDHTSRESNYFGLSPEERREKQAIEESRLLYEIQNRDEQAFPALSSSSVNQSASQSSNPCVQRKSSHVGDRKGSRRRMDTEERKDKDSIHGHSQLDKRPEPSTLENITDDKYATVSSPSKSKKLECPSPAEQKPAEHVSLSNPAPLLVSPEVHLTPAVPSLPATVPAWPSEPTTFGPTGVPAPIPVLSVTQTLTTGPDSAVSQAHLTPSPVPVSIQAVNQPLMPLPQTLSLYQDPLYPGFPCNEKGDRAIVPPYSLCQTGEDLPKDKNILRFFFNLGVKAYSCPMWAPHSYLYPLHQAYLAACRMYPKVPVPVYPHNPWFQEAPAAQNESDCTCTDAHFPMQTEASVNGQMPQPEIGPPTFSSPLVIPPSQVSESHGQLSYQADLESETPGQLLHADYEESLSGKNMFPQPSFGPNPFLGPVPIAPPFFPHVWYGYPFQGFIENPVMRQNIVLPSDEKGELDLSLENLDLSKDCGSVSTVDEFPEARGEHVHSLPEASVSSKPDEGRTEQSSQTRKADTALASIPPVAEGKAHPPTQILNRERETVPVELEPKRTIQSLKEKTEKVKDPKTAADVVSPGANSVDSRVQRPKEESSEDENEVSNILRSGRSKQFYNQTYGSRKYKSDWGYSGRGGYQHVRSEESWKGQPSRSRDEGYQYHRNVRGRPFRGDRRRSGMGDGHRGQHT
# In short: as §1
# [9] = biological target: T5, OTUD5 (UniProt Q96G74)
# T5 sequence (whole entry): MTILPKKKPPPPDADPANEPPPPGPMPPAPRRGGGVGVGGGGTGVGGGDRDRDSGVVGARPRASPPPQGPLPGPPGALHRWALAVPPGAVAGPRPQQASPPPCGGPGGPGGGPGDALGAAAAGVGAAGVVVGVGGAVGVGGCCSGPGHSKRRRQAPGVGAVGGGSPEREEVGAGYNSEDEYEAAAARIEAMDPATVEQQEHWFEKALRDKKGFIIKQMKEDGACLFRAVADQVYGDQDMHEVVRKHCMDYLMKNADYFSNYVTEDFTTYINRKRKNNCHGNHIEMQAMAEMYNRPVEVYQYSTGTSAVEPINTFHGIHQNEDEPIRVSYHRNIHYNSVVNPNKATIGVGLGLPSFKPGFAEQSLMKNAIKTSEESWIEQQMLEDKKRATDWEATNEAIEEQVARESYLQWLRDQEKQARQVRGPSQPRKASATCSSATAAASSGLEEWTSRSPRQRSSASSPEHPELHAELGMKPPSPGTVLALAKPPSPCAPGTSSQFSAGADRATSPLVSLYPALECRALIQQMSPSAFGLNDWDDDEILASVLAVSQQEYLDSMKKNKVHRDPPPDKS
# In short: as §1
# Sequence of EIF3H (O15372 whole entry): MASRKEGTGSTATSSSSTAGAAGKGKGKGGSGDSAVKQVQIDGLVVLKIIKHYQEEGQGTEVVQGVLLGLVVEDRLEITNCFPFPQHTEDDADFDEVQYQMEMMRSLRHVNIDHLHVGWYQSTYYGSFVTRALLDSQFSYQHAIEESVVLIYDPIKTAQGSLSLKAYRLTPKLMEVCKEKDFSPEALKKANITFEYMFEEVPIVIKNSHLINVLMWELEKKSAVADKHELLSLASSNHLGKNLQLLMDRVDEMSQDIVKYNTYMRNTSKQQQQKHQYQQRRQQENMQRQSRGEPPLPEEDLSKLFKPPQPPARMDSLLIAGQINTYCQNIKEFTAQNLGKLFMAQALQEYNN
# Sequence of OTUB1 (Q96FW1 whole entry): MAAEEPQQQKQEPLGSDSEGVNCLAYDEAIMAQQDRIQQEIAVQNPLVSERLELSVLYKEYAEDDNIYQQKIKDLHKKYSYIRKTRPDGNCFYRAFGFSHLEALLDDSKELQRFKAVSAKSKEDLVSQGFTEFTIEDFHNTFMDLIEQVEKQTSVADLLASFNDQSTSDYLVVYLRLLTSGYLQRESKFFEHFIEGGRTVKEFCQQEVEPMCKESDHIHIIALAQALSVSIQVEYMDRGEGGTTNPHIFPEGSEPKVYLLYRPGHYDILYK
# Sequence of EIF3F (O00303 whole entry): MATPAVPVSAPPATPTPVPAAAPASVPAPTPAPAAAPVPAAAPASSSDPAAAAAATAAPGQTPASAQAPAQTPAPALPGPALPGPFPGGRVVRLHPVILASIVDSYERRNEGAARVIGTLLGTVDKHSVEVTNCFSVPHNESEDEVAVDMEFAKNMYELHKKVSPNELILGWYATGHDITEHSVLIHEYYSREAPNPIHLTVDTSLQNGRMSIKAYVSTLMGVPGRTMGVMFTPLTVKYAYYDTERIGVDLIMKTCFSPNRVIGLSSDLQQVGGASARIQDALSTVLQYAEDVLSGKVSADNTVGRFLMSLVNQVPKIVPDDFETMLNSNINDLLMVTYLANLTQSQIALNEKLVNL
# Sequence of ATXN3 (P54252 whole entry): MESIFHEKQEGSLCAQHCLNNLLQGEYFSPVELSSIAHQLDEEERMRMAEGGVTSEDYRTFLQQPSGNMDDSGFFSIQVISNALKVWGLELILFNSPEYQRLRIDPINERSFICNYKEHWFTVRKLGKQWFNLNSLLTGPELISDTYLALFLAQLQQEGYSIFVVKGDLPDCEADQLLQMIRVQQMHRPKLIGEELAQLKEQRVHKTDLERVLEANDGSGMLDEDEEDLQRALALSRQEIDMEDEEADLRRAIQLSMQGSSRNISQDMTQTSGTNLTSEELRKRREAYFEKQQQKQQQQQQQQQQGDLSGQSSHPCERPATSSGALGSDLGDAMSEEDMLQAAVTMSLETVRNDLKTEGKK
smiles,measurement,setting,value
Cl.Cn1nccc1C(NC(=O)CCl)c1ccccc1 (centres undefined),log2 ratio of Biotin-Ahx-Ub-VS probe labelling,[1],-0.0316
same,log2 ratio of Biotin-Ahx-Ub-VS probe labelling,[2],-0.49
same,log2 ratio of Biotin-Ahx-Ub-VS probe labelling,[3],-4.27 (active)
same,log2 ratio of Biotin-Ahx-Ub-VS probe labelling,[4],-0.145
same,log2 ratio of Biotin-Ahx-Ub-VS probe labelling,[5],0.106
same,log2 ratio of Biotin-Ahx-Ub-VS probe labelling,[6],0.0639
same,log2 ratio of Biotin-Ahx-Ub-VS probe labelling,[7],-0.173
same,log2 ratio of Biotin-Ahx-Ub-VS probe labelling,[8],-0.894
same,log2 ratio of Biotin-Ahx-Ub-VS probe labelling,[9],-0.379
